MLL AF4-AF9 inh = inhibitors of AF4 peptide binding to AF9, primary screen, biochemical, AlphaScreen, biotin-AF4 peptide, FLAG-AF9, single point; 0.47% of 350,000 active; inhibition, % at 10 µM; Protein AF-9 (Homo sapiens), P42568;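 active = every replicate reaching a set inhibition limit, whatever the replicate mean, cut at about 25% in these data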;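 note: 0% = plate neutral control median and 100% = total signal loss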
NSD2 HMT inh = NSD2 histone methyltransferase inhibitors, primary screen, biochemical, AlphaScreen, single concentration, set 2. 0.54% of 310,000 active. NSD2 peptide methylation, 120 min. inhibition, % at 12.5 µM. AID 743445, 2014; in the data active = inhibition above about 50%
CASP6 VEID inh = human caspase-6 inhibitors, primary screen, biochemical, VEID-R110 fluorescence, single point, set 2 | 0.53% of 350,000 active | purified caspase-6, Z-VEID-R110 cleavage fluorescence | inhibition, % at 12.5 µM;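 active = mean inhibition across replicates at least about 35%, with every replicate also reaching that limit, limit read from the data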;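 note: 0% = median of neutral control wells and 100% = no fluorescence left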
rRNA inh HTS = reduced GFP signal of wild-type E. coli, primary screen, bacterial rRNA inhibitor project, GFP/RFP fluorescence, OD600, single point. E. coli WT GFP vs humanized-ribosome RFP mutants, 24 h; hits give low values; DMSO median 0, no signal -100. GFP signal change (wild-type ribosome), % (no concentration beside the values). 1.6% of 350,000 active;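 active = significant combined selectivity score with lowered wild-type GFP, culture density cut under 30%, mutant RFP and density less affected; inactive = any of these conditions unmet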
RAD52 anneal inh = RAD52 DNA annealing inhibitors, primary screen, biochemical, FRET, single point, set 2; DNA repair protein RAD52 homolog (Homo sapiens), P43351; recombinant RAD52 DNA annealing, FRET fluorescence; inhibition, % at 18.7 µM; 0.46% of 360,000 active; AID 651710, 2012;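 active = every replicate showing at least 50% inhibition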
Target sequence (P43351 whole entry, looked up): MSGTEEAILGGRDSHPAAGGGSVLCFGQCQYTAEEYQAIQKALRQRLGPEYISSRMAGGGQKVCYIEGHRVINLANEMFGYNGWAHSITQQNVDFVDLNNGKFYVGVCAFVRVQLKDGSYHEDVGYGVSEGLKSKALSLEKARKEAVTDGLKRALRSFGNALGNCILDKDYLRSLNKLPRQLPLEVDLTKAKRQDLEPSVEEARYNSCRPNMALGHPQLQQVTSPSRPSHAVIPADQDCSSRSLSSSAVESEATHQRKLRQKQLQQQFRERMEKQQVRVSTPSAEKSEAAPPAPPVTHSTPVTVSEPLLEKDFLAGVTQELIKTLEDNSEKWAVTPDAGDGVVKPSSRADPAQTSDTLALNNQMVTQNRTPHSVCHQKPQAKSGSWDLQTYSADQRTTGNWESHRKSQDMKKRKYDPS
Active calls of the source: *; x = not tested or not shown. Hits are enriched below; roughly 2.5% of the tested compounds scored in any of these assays.

SMILES | MLL AF4-AF9 inh | NSD2 HMT inh | CASP6 VEID inh | rRNA inh HTS | RAD52 anneal inh
Nc1ccc(CC(N)c2csc(Nc3cc(Oc4ccccc4)ncn3)n2)cc1 (centres undefined) | 25.3* | 15.6 | -3.0 | -2.2 | -26.9
COc1ccc(C(CCNCc2ccc(N(C)C)cc2)c2ccccc2)cc1 (centres undefined) | 50.2* | 14.8 | 2.0 | -28.4 | -31.9
O=C(Nc1c(-c2ccccc2)[nH][nH]c1=O)c1ccc2c(c1)OCO2 | -1.4 | x | 3.6 | 5.8 | -2.8
COc1ccc(CCn2ccc(O)c(Cc3ccc(Cl)cc3)c2=O)cc1OC | -0.4 | 0.5 | x | -29.4* | -8.2
COc1ccc(CSc2nc(C)cc(C)c2C#N)cc1 | 25.2* | -1.0 | 0.2 | 1.2 | -9.7
CCCNC(=O)C[C@@H]1C[C@@H]2c3cc(NS(=O)(=O)c4ccc(F)cc4)ccc3O[C@@H]2[C@@H](CO)O1 | -1.4 | x | -1.7 | -1.5 | -5.6
C[C@@H]1CCCCO[C@H](CN(C)S(=O)(=O)c2ccc(F)cc2)[C@H](C)CN([C@@H](C)CO)C(=O)c2cc(NC(=O)C3CCCCC3)ccc2O1 | -0.1 | x | -1.1 | -6.7 | 9.3
COc1cccc(C#Cc2ccc([C@H]3[C@@H](CO)N4C(=O)CN(C(C)=O)C[C@@H]34)cc2)c1 | -3.4 | x | 0.5 | -0.1 | -13.4
CC(C)NC(=O)N(C)C[C@H]1OCCCC[C@@H](C)Oc2ccc(NC(=O)c3ccccc3)cc2C(=O)N([C@@H](C)CO)C[C@@H]1C | -3.9 | x | 1.6 | -3.1 | 5.7
C/C(=N/NC(N)=S)c1cc2ccc(O)cc2oc1=O | -46.5 | 18.2 | 42.2* | 14.4 | -142.8
C[n+]1c(-c2ccccc2)cc2c(=Cc3ccccc3)c3ccccc3n21 | 28.5* | 24.4 | 52.7* | -43.4 | -1.7
Cc1ccc([C@H]2C(C(=O)O)=CC[C@@H](c3ccc(C)cc3)N2S(=O)(=O)c2ccccc2C)cc1 | -26.9 | x | 7.6 | -39.0* | -35.6
CSc1cccc(NC(=O)c2ccc(CN3CCc4ccccc4C3)cc2)c1 | 2.7 | -0.2 | -1.7 | -23.2* | -16.4
CCCCCCCCC(=O)c1c(OC)oc(C=O)cc1=O | -6.7 | 5.9 | 71.6* | x | -70.0
C[C@H](CO)N1C[C@H](C)[C@H](CN(C)C(=O)Nc2cc(F)ccc2F)Oc2cc(C#CC3CC3)ccc2S1(=O)=O | x | x | x | -2.4 | x
CC(C)(C)[S@@](=O)N1Cc2cc(C(=O)N3CCc4ccccc4C3)nc(-c3cccc(-c4ccncc4)c3)c2[C@H]1CCO | 2.8 | x | -1.7 | -2.7 | -6.2
CCOC(=O)N1CCN(C(C(=O)NC2CCCC2)C(C)C)CC1 (centres undefined) | x | x | 38.3* | 8.3 | -4.8
CNc1nc(-c2c[nH]c3ccccc23)cs1 | x | 1.7 | x | x | x
O=S(=O)(c1ccc(-c2ccccc2)cc1)N1[C@@H]2CNC[C@H]1C2c1ccc(-c2ccccc2)cc1 (some centres undefined) | x | x | x | 4.9 | x
CC1c2ccsc2CCN1S(=O)(=O)c1cccs1 (centres undefined) | -8.0 | -3.0 | -2.4 | -28.8* | -3.1
Clc1cccc(Cc2c(-c3cccc(Br)c3)nc3ccc(Br)cn23)c1 | -0.9 | x | 0.6 | -6.2 | -69.9
CCCC(=O)Nc1ccc(Cl)c(NC(=S)NC(=O)c2ccco2)c1 | 3.0 | -2.0 | 0.5 | -16.4* | -21.2
O=C(O)Cc1c[nH]c2cccc(O)c12 | -2.4 | x | 54.2* | 9.8 | 7.6
Cc1cc2c(cc1C)C(=O)C(Br)=C(N)C2=O | -1.8 | 48.0 | 74.1* | 4.5 | -61.1
COc1ccc(N2CCN(C3CCCN(S(=O)(=O)c4ccc(C)cc4C)C3)CC2)cc1 (centres undefined) | 31.6* | 23.0 | x | -1.8 | -14.7
SMILES | MLL AF4-AF9 inh | NSD2 HMT inh | CASP6 VEID inh | rRNA inh HTS | RAD52 anneal inh
C[C@H]1CN([C@@H](C)CO)C(=O)c2cc(NC(=O)CCCCCC(=O)Nc3ccccc3N)ccc2O[C@@H]1CN(C)S(=O)(=O)c1ccccc1 | -0.7 | x | 0.0 | 0.5 | -14.5
Oc1[nH]c2ccc(Br)cc2c1N=NC(=S)NCC1CCCO1 (centres undefined) | 11.6 | x | 5.5 | -31.5* | -35.6
C[C@@H]1CN([C@@H](C)CO)C(=O)Cc2cc(NS(=O)(=O)c3cccs3)ccc2O[C@H]1CN(C)Cc1ccc(C(F)(F)F)cc1 | 2.7 | x | 1.7 | -3.6 | -7.0
Cc1nn(-c2ccccc2)nc1C(=O)Nc1nnc(C(F)(F)F)s1 | -3.4 | 0.8 | -1.0 | -31.9* | -2.8
C[C@@H]1CN([C@H](C)CO)C(=O)c2cc(NS(=O)(=O)c3cccs3)ccc2O[C@@H](C)CCCCO[C@@H]1CN(C)S(=O)(=O)c1ccc(F)cc1 | 1.0 | x | -2.9 | -6.2 | -41.3
CC(C)CN(C(=O)COC(=O)/C=C/c1ccccc1)C1CCS(=O)(=O)C1 (centres undefined) | -0.6 | 1.8 | 39.0* | x | -1.0
O=C(Nc1c(-c2ccc3c(c2)OCO3)[nH][nH]c1=O)c1ccccc1 | -3.4 | x | 44.6* | 5.9 | -3.7
O=C(N/N=C/c1cccnc1)c1cc(-c2ccc(Cl)cc2)nc2ccccc12 | -0.1 | 6.2 | -1.2 | 7.8 | -4.9
C[C@@H]1CN([C@@H](C)CO)S(=O)(=O)c2ccc(C#C[C@@H](C)O)cc2O[C@H]1CN(C)Cc1ccccc1 | 3.2 | x | 0.2 | -10.2 | 14.9
CCOc1ccc(OCc2ccc(C(=O)NN)o2)cc1 | -0.7 | 0.0 | -1.6 | -13.4 | -14.7
Oc1[nH]c2ccccc2c1N=NC(=S)NCC1CCCO1 (centres undefined) | 3.1 | -3.2 | 1.7 | -18.5 | -3.6
O=C(CCl)N1N=C(c2ccco2)CC1c1ccco1 (centres undefined) | -1.0 | 12.4 | 60.1* | 20.7 | -68.2
C[C@@H]1CN([C@@H](C)CO)C(=O)c2cc(NS(=O)(=O)c3ccc(F)cc3)ccc2O[C@@H](C)CCCCO[C@H]1CN(C)Cc1ccccc1 | 1.3 | x | -0.4 | -1.5 | 27.2
COc1ccc(Nc2cc(C(=O)NCCCN3CCOCC3)c3ccccc3n2)cc1OC | x | 6.4 | x | x | x
CN(C)c1ccc(/C=C/C(=O)c2ccc(O)cc2)cc1 | -11.1 | x | -1.5 | -36.8 | -115.8
CCOC(=O)[C@]12CCCC=C1N(Cc1ccccc1)C(=O)[C@H](CC(=O)NCCc1ccccc1OC)C2 | 2.8 | x | -3.2 | -20.9* | -6.5
CCc1ccc([C@@H]2CC=C(C(=O)O)[C@H](c3ccc(C)cc3)N2S(=O)(=O)c2ccc(C)cc2)cc1 | 0.4 | x | 14.0 | -24.4* | -5.2
COc1ccc(C(=O)OCC(=O)c2ccc(F)cc2)cc1OC | -0.8 | -2.4 | 22.3 | -22.3* | -12.0
CC(C)n1c(O)c(N=NC(=O)C2COc3ccccc3O2)c2ccccc21 (centres undefined) | 38.5* | 0.7 | -0.2 | -5.5 | -1.6
Cc1ccc([C@@H]2CC=C(C(=O)O)[C@H](c3ccccc3)N2S(=O)(=O)c2ccccc2C)cc1 | -3.5 | x | 4.8 | -12.1 | -17.2
C[C@@H]1CN([C@H](C)CO)C(=O)c2cc(NC(=O)c3ccncc3)ccc2O[C@@H](C)CCCCO[C@H]1CN(C)Cc1ccc(C(=O)O)cc1 | -2.5 | x | 0.4 | 4.4 | 99.0*
CNC(=O)C[C@H]1CC[C@H]2[C@@H](COc3ccc(NC(=O)c4ccc(F)c(F)c4)cc3C(=O)N2C)O1 | -0.9 | x | 4.1 | -0.1 | 11.3
